In PubChem BioAssay AID651864 (Broad Institute, 2012):
Results with a measured potency or affinity are listed apart. The source made the active and inactive calls. No rule for the calls is given here.

Assay: HeLa cell cytotoxicity, dose response, cytotoxicity control, 24 h, plate reader, powder samples, set 3 (AID 651864)
Details: HeLa viability, CellTiter-Glo ATP luminescence; series mostly up to 80 µM

| SMILES | outcome |
| --- | --- |
| Cc1ccccc1CC(=O)NC1CCCC1 | inactive |
| CCn1nnnc1NCc1ccc(C(C)C)cc1 | inactive |
| CCn1nnnc1CCc1ccc(N2CCCC2)cc1 | inactive |
| Cn1nnnc1NCc1ccc(N2CCCC2)cc1 | inactive |
| O=C(Cc1ccc(-c2ccccc2)cc1)NC1CCCC1 | inactive |
| CCn1nnnc1NCc1cccc(N2CCCC2)c1 | inactive |
| CC(C)NC(=O)Cc1ccc(-c2ccccc2)cc1 | inactive |
| CCn1nnc(NCc2ccc(C)cc2)n1 | inactive |
| CS(=O)(=O)c1ccc(CC(=O)NC2CCCC2)cc1 | inactive |
| CC(C)(C)OC(=O)N1CC(NC(=O)Cc2ccc(-c3ccccc3)cc2)C1 | inactive |
| CCCCn1nnnc1NCc1ccc(N2CCCC2)cc1 | inactive |
| CC1(NC(=O)Cc2ccc(-c3ccccc3)cc2)COC1 | inactive |
| CCCn1nnnc1NCc1ccc(C(C)C)cc1 | inactive |
| CCn1nnnc1NCc1ccccc1N1CCCC1 | inactive |
| O=C(Cc1ccc(-c2ccccc2)cc1)NC1CC1 | inactive |
| Fc1ccc(Cn2nnnc2NCc2ccc(N3CCCC3)cc2)cc1 | inactive |
| CCCn1nnnc1NCc1ccccc1Cl | inactive |

| SMILES | outcome |
| --- | --- |
| CCn1nnnc1NCc1ccc(N2CCCC2)cc1 | inactive |
| O=C(Cc1ccc(-c2ccccc2)cc1)NC1CCOCC1 | inactive |
| c1ccc(Cn2nnnc2NCc2ccc(N3CCCC3)cc2)cc1 | inactive |
| O=C(Cc1cccc(F)c1)NC1CCCC1 | inactive |
| Cc1ccc(Cn2nnnc2NCc2ccc(N3CCCC3)cc2)cc1 | inactive |
| CC(C)c1ccc(CNc2nnnn2C)cc1 | inactive |
| c1ccc(-n2nnnc2NCc2ccc(N3CCCC3)cc2)cc1 | inactive |
| CCn1nnnc1NCc1ccc(N2CCCCC2)cc1 | inactive |
| O=C(Cc1cccc(OC(F)(F)F)c1)NC1CCCC1 | inactive |
| O=C(Cc1ccccc1C(F)(F)F)NC1CCCC1 | inactive |
| O=C(NCc1ccc(-c2ccccc2)cc1)C1CCCC1 | inactive |
| CCn1nnnc1NCc1cccc(OC)c1 | inactive |
| COc1ccc(CC(=O)NC2CCCC2)cc1 | inactive |
| O=C(Cc1ccccc1F)NC1CCCC1 | inactive |
| O=C(Cc1ccccc1OC(F)(F)F)NC1CCCC1 | inactive |
| O=C(Cc1ccc(-c2ccccc2)cc1)NC1CCC1 | inactive |
| O=C(Cc1ccccc1Cl)NC1CCCC1 | inactive |
